TDP1 cell CPT = qHTS for Inhibitors of human tyrosyl-DNA phosphodiesterase 1 (TDP1): qHTS in cells in presence of CPT; Potency, µM (series often up to 46.2 µM), inactives show at the top dose activity change, negative = growth inhibition, actives largely listed as inhibitors; 12% of 420,000 active; chicken DT40 Tdp1-/-;hTDP1 cells + 20 nM CPT, ATP luminescence, 48 h; AID 686979, 2013; note: potency is the fitted concentration of half-maximal effect; % is set by controls: 0 for no effect and ±100 for the full control effect; nearly all actives have a fitted effect of over 55% in size
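Cell growth measured by CellTiter-Glo luminescence after a minimum 48 h, 37 C compound exposure with 20 nM CPT in Tdp1-knockout DT40 cells stably expressing hTDP1, seeded 400/well; qHTS titration format.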
IL1B secr inh = qHTS for Inhibitors of Inflammasome Signaling: IL-1-beta AlphaLISA Primary Screen; THP-1 LPS/ATP IL-1B secretion, AlphaLISA, 16 h; stronger effect = lower value; 4.7% of 360,000 active; AID 743279, 2014; activity change, % at 57.5 µM; in the data active = activity change below about -50%; inconclusive = mostly about -30% to -49%; note: % is set by controls: 0 for no effect and ±100 for the full control effect
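THP-1 cells pretreated 1 hr with compounds (up to 57.5 uM final), then stimulated with LPS (250 ng/mL final) plus ATP (1.25 mM final); secreted IL-1B measured by AlphaLISA after 16 hr, decreased signal indicating inhibition.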
DT40 TDP1 no CPT = qHTS for Inhibitors of human tyrosyl-DNA phosphodiesterase 1 (TDP1): qHTS in cells in absence of CPT. DT40 Tdp1-/- hTDP1 cells, no CPT, ATP luminescence, 48 h. Potency, µM (titrated, usually from 46.2 µM), for inactives: top-dose activity change, negative = growth inhibition, usual class: inhibitors. 15% of 420,000 active. AID 686978, 2013; note: potency is the fitted concentration of half-maximal effect; % is set by controls: 0 for no effect and ±100 for the full control effect; nearly all actives have a fitted effect of over 55% in size
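Readout: luminescence from CellTiter-Glo after 30 min in the dark at RT. Cells: DT40 Tdp1-/- with stable hTDP1, 400/well. Exposure: compounds alone, ≥48 hr, 37 °C.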
TGFb SMAD3 inh = qHTS for Inhibitors of TGF-b; HepG2 CAGA-GFP TGF-b/SMAD3 reporter, GFP fluorescence, 18 h; TGF-beta stimulated, 500 pg/mL final; 1.2% of 410,000 active; AID 588855, 2011; Potency, µM (doses to about 46.1 µM), without a hit: top-dose activity, negative = inhibition, hits mostly inhibitors; note: potency is the fitted concentration of half-maximal effect; % is set by controls: 0 for no effect and ±100 for the full control effect; nearly all actives have a fitted effect of over 65% in size
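Using HEPG2 CAGA-GFP reporter cells at 1000 cells/well, we pinned test compounds, stimulated with recombinant TGF-beta (500 pg/mL final) and measured total well GFP after 18 h.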
TDP1 inh = qHTS Assay for Inhibitors of Tyrosyl-DNA Phosphodiesterase (TDP1). recombinant TDP1, AlphaScreen DNA substrate cleavage. AID 485290, 2010. 0.28% of 350,000 active. Potency, µM (series often up to 130 µM), for the others: at the top dose activity change, negative = inhibition, most hits filed as inhibitors. Tyrosyl-DNA phosphodiesterase 1 (Homo sapiens), Q9NUW8; note: potency is the fitted concentration of half-maximal effect; % is set by controls: 0 for no effect and ±100 for the full control effect; nearly all actives have a fitted effect of over 40% in size
Target sequence (Q9NUW8 whole entry, looked up): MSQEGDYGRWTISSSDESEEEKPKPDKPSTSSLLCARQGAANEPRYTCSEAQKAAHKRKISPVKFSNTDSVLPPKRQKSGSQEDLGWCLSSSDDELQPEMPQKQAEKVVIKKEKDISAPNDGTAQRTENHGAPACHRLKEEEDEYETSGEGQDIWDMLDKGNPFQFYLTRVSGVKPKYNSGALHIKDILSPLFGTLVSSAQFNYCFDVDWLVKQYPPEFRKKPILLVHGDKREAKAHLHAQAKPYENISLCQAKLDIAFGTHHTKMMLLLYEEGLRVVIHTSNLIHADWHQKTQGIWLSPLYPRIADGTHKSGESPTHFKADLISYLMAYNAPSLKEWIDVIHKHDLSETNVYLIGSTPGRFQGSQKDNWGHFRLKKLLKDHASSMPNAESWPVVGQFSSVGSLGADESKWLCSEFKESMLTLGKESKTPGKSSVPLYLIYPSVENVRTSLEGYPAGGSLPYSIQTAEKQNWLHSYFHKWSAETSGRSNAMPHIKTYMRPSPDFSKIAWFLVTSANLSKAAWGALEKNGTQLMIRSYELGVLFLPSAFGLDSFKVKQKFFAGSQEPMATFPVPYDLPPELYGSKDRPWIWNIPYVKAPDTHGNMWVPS
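Compounds were preincubated with Tdp1 (1 nM final) for 15 min at room temperature before substrate (15 nM final) started a 5 min reaction; beads (10 ug/ml final) were then added for 10 min before AlphaScreen detection.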
HepG2 tox = qHTS for Inhibitors of TGF-b: Cytotox Counterscreen; HepG2 CAGA-GFP viability, ATP luminescence, 18 h; 0.76% of 410,000 active; Potency, µM (top dose mostly 46.1 µM), inactives show at the top dose activity change, negative = cytotoxicity, hits mostly cytotoxic; note: potency is the fitted concentration of half-maximal effect
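HepG2 CAGA-GFP cells (1000/well, DMEM with 1% FBS) received compound, then TGF-beta at 500 pg/mL final, and were incubated 18 hours at 37 degrees C. Viability was read by CellTiter-Glo luminescence. Media-only wells were set as complete cell-killing and DMSO as no toxicity.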
Starred values were filed as active, the others as inactive; ? = inconclusive; . = not tested or not shown; [ ] = another dose, or the depositor's remark. In the library only some 18% were active in any assay of this set; here they are far more common. Unless noted, calls come from the whole dose curve; as a rule, active = well fitted curve in the direction sought with a large enough effect; inconclusive = small, poorly fitted or top-dose-only effect, or another doubt; inactive = no such curve, though single readings can be large; an effect the other way counts as inactive or inconclusive.

SMILES | TDP1 cell CPT | IL1B secr inh | DT40 TDP1 no CPT | TGFb SMAD3 inh | TDP1 inh | HepG2 tox
CN1CSC2=C(C#N)C(c3cccc(OCc4ccccc4)c3)CC(=O)N2C1 (stereo not given) | 21µM* | 12 | ? | ? | 5% | -28%
COc1cccc(CN2CC(C(=O)N(C)C3CCOCC3)CCC2=O)c1 (stereo not given) | 19% | 15 | -14% | 0% | 5% | 0%
C=CCNC(=O)/C(C#N)=C\c1cc(Cl)c(O)c(OCC)c1 | -1% | 10 | -2% | 10% | 3% | 8%
COc1ccc(OC)c(NC(=O)CSc2c3c(nc4ccccc24)CCCC3)c1 | ? | . | 7.3µM* | ? | 7% | 13µM*
Cc1ccsc1C(=O)Nc1ccccc1N1CCCC1 | ? | -1 | 13µM* | 0% | . | 0%
O=C(Nc1ccc(Oc2ccccc2)cc1)c1ccc(F)c(S(=O)(=O)N2CCN(c3ccccc3F)CC2)c1 | 5.8µM* | . | 4.6µM* | ? | 8% | -7%
COCc1cc(=O)[nH]c(SCCS(=O)(=O)c2ccc(Cl)cc2Cl)n1 | 21µM* | -28 | ? | ? | 9% | -39%
O=C(c1ccc(F)cc1)N1c2ncnn2C2(CCCCC2)[C@@H]2CCCC[C@@H]21 | ? | . | 21µM* | -8% | -2% | -2%
O=C(Nc1cccc(C(F)(F)F)c1)C(Sc1ncnc2ccccc12)c1ccccc1 (stereo not given) | ? | -108* | 21µM* | ? | 8% | -27%
C=Cn1cc[n+](CC(=O)c2cc(C(C)(C)C)c(O)c(C(C)(C)C)c2)c1 | 15µM* | -13 | 16µM* | -2% | . | 3%
CCCNC(=O)c1c(O)c2cccc3c2n(c1=O)CCC3 | -2% | -3 | 7% | 0% | . | 0%
COc1ccc(OC)c(-c2csc(NC(=O)C3CSC4(C)CCC(=O)N34)n2)c1 (stereo not given) | ? | -55* | ? | 3% | . | -18%
CCCCn1c(NCc2ccc(OC)cc2O)nc2ccccc21 | 15µM* | -18 | 10µM* | 5% | 5%[2.28 µM] | -96%
FC(F)C(F)(F)Oc1cccc(Nc2nccn3c(-c4cccc5cccnc45)cnc23)c1 | 26µM* | -20 | 23µM* | -12% | . | -36%
O=c1ccc(Cl)nn1-c1ccccc1 | -14% | 0 | -1% | -15% | . | -2%
COc1ccccc1CNc1nc2ccccc2c2nc(-c3cccc(C)c3)nn12 | -14% | . | -9% | -50% | 2% | -15%
COc1cccc(C(C)(O)c2nc(-c3ccc(S(C)(=O)=O)cc3)cs2)c1 (stereo not given) | ? | -10 | 18µM* | -21% | . | -23%
Cc1cc(Br)ccc1NC(=O)c1ccc(NS(=O)(=O)c2c(C)noc2C)cc1 | -9% | . | -24% | 0% | 0% | -6%
Cc1cc(/C=C(\C#N)C(=O)Nc2ccccc2)c(C)n1-c1ccc(F)cc1 | -8% | . | 2% | -7% | 2% | 1%
CC(C)N(c1ccccc1)c1ccc(NC(=O)[C@@H]2O[C@H](CO)[C@@H](O)[C@H]2O)cc1 | 21µM* | 10 | ? | 5% | . | 0%
NC(=O)C1CCN(C(=O)C2CCN(C(=O)Nc3ccccc3)CC2)CC1 | 9% | 13 | -7% | -9% | -3% | -2%
CC(C)c1ccc(C(=O)COC(=O)C(O)c2ccccc2)cc1 (stereo not given) | -3% | -4 | -21% | -6% | -2% | -16%
COc1ccc(CCC(C)NCc2cc(OC)cc(OC)c2)cc1 (stereo not given) | ? | -17 | ? | -9% | 6% | -35%
CC(C)n1cc(C(=O)N2CCCC(N3CCN(c4cccc(Cl)c4)CC3)C2)cn1 (stereo not given) | -2% | 0 | -11% | -2% | 3% | -1%
CSc1ncc(C(=O)Nc2ccc(Br)cn2)c(C)n1 | 16µM* | 46 | ? | -15% | . | -5%
SMILES | TDP1 cell CPT | IL1B secr inh | DT40 TDP1 no CPT | TGFb SMAD3 inh | TDP1 inh | HepG2 tox
CC(C)NC(=O)COC(=O)c1ccccc1OCC(=O)Nc1ccc(Br)cc1 | -57% | . | -4% | . | . | .
Cc1ccc(C(=O)N/C(=C/c2ccc(-c3cccc([N+](=O)[O-])c3)o2)C(=O)NC(C)(C)C)cc1 | ? | -5 | 13µM* | -5% | 0% | -38%
COc1cccc2sc(Nc3nnc(-c4cccs4)o3)nc12 | 3.7µM* | 75 | 8.2µM* | -15% | 12% | -18%
COc1ccc(CCCNC(=O)C2CCC(=O)N(CC3CCCCC3)C2)cc1 (stereo not given) | 16µM* | -6 | 18µM* | -12% | . | -35%
Cc1cccc(NC(=O)CSc2nc(=O)n(Cc3cccnc3)c3c2CCC3)c1 | -29% | . | -30% | 18µM* | 5% | -33%
CC1=C(CCC(=O)O)c2cc3nc(cc4[nH]c(cc5[nH]c(cc1n2)c(C)c5C(C)O)c(C)c4C(C)O)C(C)=C3CCC(=O)O (stereo not given) | 23% | . | 17% | . | 16µM* | .
O=C(C[C@@H]1C/C=C\CCC(=O)OC[C@H](Cc2ccccc2)NC1=O)N[C@@H](CO)Cc1ccccc1 | ? | -4 | ? | 7% | 0% | -2%
COCC(=O)Nc1cc(C(=O)N2CCN(C)C(c3ccccc3)C2)c2c(c1)nc(-c1ccncc1)n2C (stereo not given) | -7% | . | -8% | . | . | .
CCCc1nn2c(=O)cc(COC(=O)c3ccco3)nc2s1 | -7% | . | -17% | ? | 3% | 5%
O=[N+]([O-])c1cc(S(=O)(=O)NCCCN2CCOCC2)ccc1Cl | 3% | -64* | -18% | ? | -1% | 0%
O=C(C1CCN(Cc2ccc(F)cc2)CC1)N(CCc1ccccc1)Cc1ccccc1 | 23µM* | -89* | 16µM* | ? | 8% | -86%
Cc1cc(-c2nnc(SCC(=O)Nc3ccc(F)cc3F)n2N)n[nH]1 | 0% | -10 | 28% | 0% | 2% | -2%
O=C(Cc1csc(NC(=O)Nc2ccc(Cl)cc2)n1)NCc1cccnc1 | ? | ? | ? | ? | 0% | -16%
CC(C)c1ccc(NC(=O)N2CCC(c3nc4ccccc4o3)CC2)cc1 | 21µM* | -16 | 18µM* | -10% | 1% | -12%
